Results filed as inconclusive are left out. Entries that show only a call come without a potency. The source made the active and inactive calls. Calls follow the shape of the dose curve; as a rule, active = well fitted cell-killing curve with a large enough effect in the repeat runs; inconclusive = weak or mixed curves, or effect the other way; inactive = flat fitted curve, though single readings scatter.
test: cAMP Responsive Elements (CRE) small molecule antagonists, cell-based qHTS assay: qHTS cell viability counter screen (AID 2060913); conditions: CRE-bla HEK293T viability, CellTiter-Glo luminescence, 5 h; series mostly up to 92.4 µM; also: nearly all actives have a fitted effect of over 40% in size
Text: U.S. Tox21 Program National Center for Advancing Translational Sciences [NCATS] Division of Preclinical Innovation [DPI] U.S. Environmental Protection Agency [EPA] National Institutes of Environmental Health Sciences [NIEHS] National Toxicology Program [NTP] U.S. Food and Drug Administration [FDA] Tox21 Assay Overview: CREB (cyclic-AMP Responsive Element Binding Protein) is a cellular transcription factor. It binds to certain DNA sequences called cAMP Responsive Elements (CRE) and regulates the transcription of the genes. […] This cell line can be used to find agonists/antagonists of the cyclic AMP signaling pathway. The activation of the report gene under culture conditions can be detected by fluorescence intensity. This cell line has been used to screen the Tox21 10K compound library to identify agonists that induce oxidative stress. The cytotoxicity of the Tox21 compound library against the CRE-bla cell line was tested in parallel by measuring the cell viability using CellTiter-Glo assay (Promega, Madison, WI) in the same wells.
Tox21 Assay Protocol Summary: CRE-bla Hek 293T cells were suspended in assay medium (DMEM containing 10% dialyzed FBS, 0.1 mM NEAA, 1 mM sodium pyruvate and 25 mM HEPES) and dispensed at 2,000 cells/4 uL /well into 1536-well black wall/clear bottom plates using a Multidrop Combi (ThermoFisher Scientific, Waltham, MA) dispenser. After the assay plates were incubated at 37 C/5% CO2 for 18 hrs, 23 nL of compounds dissolved in DMSO, positive controls or DMSO only was transferred to the assay plate by a pintool workstation (Kalypsys, San Diego, CA), followed by addition of 1 uL of 1.25uM NKH477 (0.25 uM as final concentration) in assay medium using a Flying Reagent Dispenser (Aurora Discovery, San Diego, CA). The plates were incubated at 37 C and 5% CO2 for 3 hrs. Then 1 uL of LiveBLAzer B/G FRET substrate (Invitrogen, Carlsbad, CA) was added to each well using Bioraptr Flying Reagent Dispenser (FRD, Aurora Discovery, San Diego, CA). The plates were incubated at room temperature for 2 h, then fluorescence intensities were measured using an Envision plate reader (PerkinElmer, Shelton, CT) at Excitation 405nm, Emission 460nm and 530nm. The % activity was determined from the ratio of 460nm/530nm. For cell viability readout that measures cytotoxicity, 4 uL /well of CellTiter-Glo reagent was added into the assay plates using Bioraptr FRD. After 30 min incubation at room temperature, the luminescence intensity in the assay plates was measured using a ViewLux (PerkinElmer, Shelton, CT) plate reader.
Potency is read from the fitted curve at half-maximal effect.

Structure (SMILES) | Potency
CC(C)=CCOc1c2occc2cc2ccc(=O)oc12 | inactive
NNC(=O)c1ccccc1 | inactive
Oc1ccc(-c2ccccc2)cc1 | inactive
CCCCCCCCCCCCCCCCCC(=O)O | inactive
NNC(N)=O | inactive
O=C(O)C(Cl)(Cl)Br | inactive
NC(=O)O | inactive
CCCC[n+]1ccccc1C | inactive
ClC(Cl)(Cl)Cl | inactive
CCN(CC)C(=O)[C@@H]1C=C2c3cccc4[nH]cc(c34)C[C@H]2N(C)C1 | inactive
COC(=O)C1=CCCN(C)C1 | inactive
C#C[C@]1(O)CC[C@H]2[C@@H]3CCC4=CC(=O)CC[C@]4(C)[C@H]3CC[C@@]21C | inactive
O=C(O)c1nc(Cl)ccc1Cl | inactive
Cn1sc(Cl)cc1=O | inactive
C#CCOS(=O)OC1CCCCC1Oc1ccc(C(C)(C)C)cc1 (stereo not given) | inactive
CCCCCCCCCCCCCCCC[N+](C)(C)C | 54.5 µM (active)
C[C@@H](Oc1ccc(Cl)cc1Cl)C(=O)O | inactive
CC(Cl)(Cl)[N+](=O)[O-] | inactive
Cc1cc2c3c(c1)C(c1ccccc1)=N[C@@H](NC(=O)c1ccncc1)C(=O)N3CC2 | inactive
C[C@]12CC[C@H]3[C@@H](CC=C4C[C@@H](O)CC[C@@]43C)[C@@H]1CC[C@@H]2O | inactive

Structure (SMILES) | Potency
CCN(CC)C(C)C(=O)c1ccccc1 (stereo not given) | inactive
CCCCC(CC)COC(=O)c1ccccc1C(=O)OCC(CC)CCCC (stereo not given) | inactive
CC1(C)[C@H](/C=C2\CCSC2=O)[C@@H]1C(=O)OCc1coc(Cc2ccccc2)c1 | inactive
O=NN1CCOCC1 | inactive
CN(N=O)C(N)=O | inactive
Cc1ccn2nc(S(=O)(=O)Nc3c(F)cccc3F)nc2n1 | inactive
CC(Cl)CN(C)C (stereo not given) | inactive
O=C1Nc2ccc(Cl)cc2C(c2ccccc2)=NC1O (stereo not given) | inactive
COP(=O)(OC)O/C(=C\Cl)c1cc(Cl)c(Cl)cc1Cl | inactive
Cc1ccc2c(C)cccc2c1 | inactive
O=C(NCNC(=O)NC1C(=O)NC(=O)N1CO)NC1C(=O)NC(=O)N1CO (stereo not given) | inactive
COc1ccc2[nH]cc(CCN(C(C)C)C(C)C)c2c1 | inactive
COC(=O)C(Br)CBr (stereo not given) | inactive
CC1=C2[C@H]3OC(=O)[C@@H](C)[C@@H]3CC[C@@]2(C)C=CC1=O | inactive
COc1c2c(cc3c1OCO3)CCN(C)C2 | inactive
Nc1ccccc1C(=O)O | inactive
COc1ccc(C(=O)N2CCCC2=O)cc1 | inactive
O=Cc1ccco1 | inactive
CC(C)CC(N(C)C)C1(c2ccc(Cl)cc2)CCC1 (stereo not given) | inactive
Cl/C=C\Cl | inactive

From PubChem BioAssay (Tox21)
